Screening results: PubChem, National Center for Advancing Translational Sciences (NCATS)
Shown are actives, neighbours in structure and some others; about 3% of the full set was active somewhere.
RE007 growth inh: qHTS Assay for Inhibitors of the HIV-1 protein Vpr; S. pombe RE007 Vpr strain, BacTiter-Glo ATP luminescence, 24 h; Potency, µM (titrated, usually from 92.2 µM), most hits filed as inhibitors; actives 0.21% (n = 360,000); AID 651644, 2012; active means well fitted falling curve with a large enough effect; inconclusive means small, poorly fitted or top-dose-only effect; inactive means no such curve, though single readings can be large or run the other way; further: nearly all actives have a fitted effect of over 50% in size
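Fission yeast RE007 carrying one integrated HIV-1 vpr copy, seeded at OD 0.01 in PMG+AL medium with 23 nL pinned compound. Grown 24 h at 30 degrees; viability read by BacTiter-Glo luminescence after 5 min.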
Sm TGR inh: qHTS Assay for the Inhibitors of Schistosoma Mansoni Peroxiredoxins; Schistosoma mansoni thioredoxin glutathione reductase (TGR), Q962Y6; purified TGR, DTNB reduction, TNB absorbance 405 nm; Potency, µM (series often up to 114 µM), most hits filed as inhibitors; actives 3% (n = 360,000); AID 485364, 2010; further: nearly all actives have a fitted effect of over 60% in size
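TGR 20 nM + NADPH 100 uM (dispensed conc.), cpd preinc 15 min RT; start with NADPH (500 uM addition) then DTNB (15 mM addition). Kinetic TNB absorbance, 405 nm filter. Four-parameter Hill fit across titration.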
LmPK inhibitor: qHTS Assay for Inhibitors of Leishmania Mexicana Pyruvate Kinase (LmPK); Q27686; purified LmPK, Kinase-Glo ATP luminescence, 1 h; Potency, µM (highest dose often 57.5 µM), actives largely listed as inhibitors; actives 0.37% (n = 290,000)
Target sequence (Q27686 whole entry, looked up): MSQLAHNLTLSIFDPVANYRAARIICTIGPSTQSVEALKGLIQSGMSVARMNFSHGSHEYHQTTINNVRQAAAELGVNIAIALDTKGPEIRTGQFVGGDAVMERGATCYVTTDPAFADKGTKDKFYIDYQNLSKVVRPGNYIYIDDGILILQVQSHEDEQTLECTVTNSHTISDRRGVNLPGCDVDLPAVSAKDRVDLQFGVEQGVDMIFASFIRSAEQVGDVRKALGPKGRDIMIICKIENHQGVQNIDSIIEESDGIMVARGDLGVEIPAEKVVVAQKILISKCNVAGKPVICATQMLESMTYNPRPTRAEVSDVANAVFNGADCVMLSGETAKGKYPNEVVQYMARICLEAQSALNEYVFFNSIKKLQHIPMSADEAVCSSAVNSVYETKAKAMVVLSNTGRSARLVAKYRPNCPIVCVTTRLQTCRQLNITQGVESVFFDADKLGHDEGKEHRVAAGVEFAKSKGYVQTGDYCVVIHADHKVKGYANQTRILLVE
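Purified LmPK (0.1 nM) converted ADP (0.1 mM) to ATP with PEP (0.5 mM) in imidazole buffer pH 7.2 with KCl and MgCl2, 1 h at room temperature. ATP was read by Kinase-Glo luminescence; data normalized to uninhibited and no-enzyme controls.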
Tb PYK inh: qHTS of Trypanosoma Brucei Inhibitors; Potency, µM (highest dose often 76.8 µM), most hits filed as inhibitors; TbPYK enzyme, Kinase-Glo Plus ATP luminescence, 45 min; pyruvate kinase (Trypanosoma brucei), Q57TT1; actives 0.12% (n = 410,000); AID 624173, 2012; further: nearly all actives have a fitted effect of over 50% in size
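In this concentration-response screen, enzyme-free wells defined baseline while DMSO plates tracked drift. Each reaction combined TbPYK, substrate, compound and 130 uM ADP for 45 min at room temperature. Kinase-Glo Plus luminescence gave the signal.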
Large screens that a line does not name were inactive. Unless noted, the call rests on the fitted dose curve; in most records, active means well fitted curve in the direction sought with a large enough effect; inconclusive means small, poorly fitted or top-dose-only effect, or another doubt; inactive means no such curve, though single readings can be large; an effect the other way counts as inactive or inconclusive.

COc1ccccc1CNC(=O)CCS(=O)(=O)c1ccc2c(c1)CC(C)N2C(=O)C1CC1 (stereo not drawn)	none
CN(C)c1ncc2nc(-c3cc(F)cc(F)c3)c(=O)n(Cc3cccs3)c2n1	none (no result: RE007 growth inh, Sm TGR inh, LmPK inhibitor)
CCc1cccc(NC(=O)CSC2=NS(=O)(=O)c3ccccc32)c1	Sm TGR inh 3.2µM, LmPK inhibitor 16µM, Tb PYK inh inconclusive
CC(=O)/C=C/c1ccc2ccccc2n1	RE007 growth inh 25.1µM, Sm TGR inh 89.1µM
C/C(=N/Nc1ccc(C)cc1)C1(C)N(O)C(C)(C)C(c2ccco2)=[N+]1[O-] (stereo not drawn)	Sm TGR inh 10µM
COc1ccc(N2CCN(C(=O)CSc3nc(-c4ccc(C(C)C)cc4)no3)CC2)cc1	none (no result: RE007 growth inh, LmPK inhibitor)
CC(C)C[C@H](N)c1nnc(SCc2ccc(Cl)cc2)o1	none
Cc1cc(Nc2cccc(C(F)(F)F)c2)nc2ccc(NC(=O)c3ccc(N(C)C)cc3)cc12	none (no result: RE007 growth inh, LmPK inhibitor)
O=[N+]([O-])c1ccc(C=Nc2ccc(Cl)c([N+](=O)[O-])c2)s1	none (no result: RE007 growth inh, Sm TGR inh, Tb PYK inh)
CCOC(=O)c1c(NC(=O)CSc2cn(CCNC(=O)c3c(F)cccc3F)c3ccccc23)sc2c1CCCC2	none (no result: RE007 growth inh, LmPK inhibitor)
O=C(OCC(=O)N1CCCC1=O)c1cc(Cl)ccc1O	RE007 growth inh 15.8µM (no result: LmPK inhibitor)
CSCC[C@H](NC(=O)C1CCN(S(=O)(=O)c2ccc(C)cc2)CC1)C(=O)NCC1CCCO1 (stereo partly drawn)	none
Cc1ccccc1NC(=O)CSc1ccc(-c2ccco2)nn1	none
COc1ccc(OC)c(NC(=O)c2ccccc2N(Cc2ccccc2)S(C)(=O)=O)c1	Tb PYK inh 12.6µM
O=C(O)c1cccc(NC(=S)NC(=O)c2cccc(OCc3ccccc3)c2)c1	Sm TGR inh 25.1µM
O=C(/C=C/c1ccco1)NC(=S)Nc1ccccn1	Sm TGR inh 8.91µM
CCN(CC)C(=O)c1ccc(S(=O)(=O)Cc2ccc(C)cc2)c([N+](=O)[O-])c1	Sm TGR inh 7.9µM
CCN(CC)CCNC(=O)Cn1ncc2c3ccccc3n(Cc3ccc(Cl)cc3)c2c1=O	none (no result: RE007 growth inh, LmPK inhibitor)
COc1ccc(-c2cc(-c3n[nH]c(=S)n3-c3ccccc3OC)[nH]n2)cc1	LmPK inhibitor 11.2µM
Cc1ccc(N2C(=O)C3ON(c4ccccc4)C(c4ccncc4)C3C2=O)c(C)c1 (stereo not drawn)	Sm TGR inh 50µM
COc1cc(/C=C2/C(=O)c3cccc([N+](=O)[O-])c3C2=O)c(Br)cc1O	Sm TGR inh 35µM, LmPK inhibitor 14µM, Tb PYK inh inconclusive
O=C(COC(=O)/C=C/c1ccc(F)cc1)NCc1ccc2c(c1)OCO2	none (no result: Sm TGR inh, LmPK inhibitor)
Cc1ccc(NC(=S)NC(=O)/C=C/c2ccco2)c(O)c1	Sm TGR inh 17.8µM
COc1cccc2oc3cc(C#Cc4ccccn4)ccc3c(=O)c12	Sm TGR inh 7.9µM
Cc1cc(C)cc(-n2c3nc4ccccc4nc3c3c(=O)n(Cc4ccco4)cnc32)c1	Sm TGR inh 16µM
CCCCOC(=O)c1ccc(Nc2nc3ccccc3c3nnc(C)n23)cc1	none (no result: RE007 growth inh, LmPK inhibitor)
CCC(=O)c1cc(Br)ccc1OCC(=O)N1CCN(S(=O)(=O)c2ccccc2)CC1	none (no result: Sm TGR inh, LmPK inhibitor)
COc1cccc(N2CC(NC(=O)Cc3cccs3)CC2=O)c1 (stereo not drawn)	none (no result: RE007 growth inh, LmPK inhibitor)
Cc1cccc(CS(=O)(=O)c2ncc(Cl)c(C(=O)Nc3nnc(C(C)C)s3)n2)c1	Sm TGR inh 40µM
O=C(COC(=O)/C=C/c1ccco1)Nc1ccccc1	Sm TGR inh 56.2µM
COc1ccccc1CNc1ncnc2c1c(-c1ccccc1)cn2-c1cccc(C)c1	none (no result: RE007 growth inh, LmPK inhibitor)
Cc1ccc(C(=O)N/C(=C\c2ccc(-c3ccccc3[N+](=O)[O-])o2)C(=O)NCCN(C)C)cc1	Sm TGR inh 1.4µM
O=C(CNC(=O)c1ccco1)NCC(=O)OCc1cccc(Cl)c1	none
CCCc1nc(SCc2cccnc2)c2c(=O)n(C)c(=O)n(C)c2n1	none
Cc1cccc(NC(=O)CSc2nc3c(c(=O)[nH]2)CN(Cc2ccc4c(c2)OCO4)CC3)c1C	none (no result: RE007 growth inh, LmPK inhibitor)
CN(C1=C(N2CCOCC2)C(=O)c2ccccc2C1=O)c1ccccc1	RE007 growth inh inconclusive, Sm TGR inh 25.1µM
COc1cc2cnc(-c3ccccc3)c(-c3cc(OC)c(OC)c(OC)c3)c2cc1OC	Sm TGR inh 3.2µM (no result: LmPK inhibitor)
O=c1oc2cc([N+](=O)[O-])ccc2nc1/C=C(O)/C=C/c1ccccc1	Sm TGR inh 35µM (no result: RE007 growth inh, Tb PYK inh)
Cc1ccc(CN2CCNC(=O)C2CC(=O)N(C)C2CCOCC2)cc1 (stereo not drawn)	Sm TGR inh 44.7µM
O=C1CC(N2CCOCC2)C(=O)N1c1ccccc1Cl (stereo not drawn)	Sm TGR inh 50.1µM
O=C(Nc1cc2ccc(O)cc2oc1=O)c1ccccc1	none (no result: RE007 growth inh, LmPK inhibitor)
Cn1cccc1C1C(C#N)=C(N)OC2=C1C(=O)CC(C)(C)C2 (stereo not drawn)	none
Cc1ccc(CNC(=O)c2sc3nc4n(c(=O)c3c2C)CCCCC4)cc1	Tb PYK inh inconclusive (no result: RE007 growth inh, LmPK inhibitor)
CC(=O)c1cccc(NC(=O)C2=CN3CCS(=O)(=O)N=C3C=C2)c1	none (no result: LmPK inhibitor)
Cc1cccc(NC(=O)c2cccc(S(=O)(=O)Nc3c(C)n(C)n(-c4ccccc4)c3=O)c2)c1	none (no result: Sm TGR inh, LmPK inhibitor)
CCOC(=O)Nc1cc(N)ncn1	none (no result: Sm TGR inh, LmPK inhibitor)
Cc1c(C(=O)NCCc2ccc(Cl)cc2)sc2nc3n(c(=O)c12)CCCC3	Sm TGR inh 45µM (no result: RE007 growth inh, LmPK inhibitor)
CC(=O)CCS(=O)(=O)c1ccc(Oc2ccc(S(=O)(=O)CCC(C)=O)cc2)cc1	Sm TGR inh 10µM
Cc1ccccc1NNC(N)=S	RE007 growth inh inconclusive
O=C(CCNc1cccc(Cl)c1)c1ccco1	Sm TGR inh 11µM
CSc1nnc(NC(=O)c2nc(S(=O)(=O)Cc3cccc(C)c3)ncc2Cl)s1	Sm TGR inh 20µM
Oc1ccc(-c2cn3ccccc3n2)cc1	LmPK inhibitor 22.4µM
O=C(Nc1cccc(O)c1)c1noc2c1CCCCC2	LmPK inhibitor 11.2µM
CNc1cccccc1=S	Sm TGR inh 5.6µM
CC1(C(=O)Nc2ccc(Cl)c(Cl)c2)CCN1Cc1cc2ccccc2o1 (stereo not drawn)	none (no result: Sm TGR inh, LmPK inhibitor)
FC(F)(F)c1ccccc1C1C2=C(Nc3ncnn31)c1ccccc1CCC2 (stereo not drawn)	none (no result: RE007 growth inh, Tb PYK inh)
Cc1cccc(NC(=O)CSc2nnc(-c3cnccn3)n2Cc2ccco2)c1	Sm TGR inh inconclusive
C=CC1=C2C=C(C3CC3)N(Cc3ccco3)C=C2C(=O)C(C)(OC(=O)c2ccco2)C1=O (stereo not drawn)	none (no result: RE007 growth inh, Sm TGR inh, Tb PYK inh)
O=C(NCc1ccccc1)c1cc(C2CCCCN2C(=O)c2ccccc2)on1 (stereo not drawn)	none (no result: Sm TGR inh, LmPK inhibitor)
